Records with an inconclusive call do not appear. Calls of active or inactive are those of the source. Unless noted, the call rests on the fitted dose curve.
Assays:
[1] = Nuclear factor erythroid 2-related factor 2/antioxidant responsive element (Nrf2/ARE) small molecule agonists: qHTS cell viability counter screen in human keratinocytes (AID 1919968; active means well fitted curve in the direction sought with a large enough effect in the repeat runs; an effect the other way counts as inactive or inconclusive; further: nearly all actives have a fitted effect of over 55% in size)
Procedure, shortened: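 Fluorescence read-out from CellTiter-Fluor after 1 h at 37 C. Wells held HaCaT-derived ARE-luciferase reporter cells (1,500/well) treated 23 h with DMSO-dissolved compounds. Run in the same wells as the luciferase agonist read.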

[2] = Nuclear factor erythroid 2-related factor 2/antioxidant responsive element (Nrf2/ARE) small molecule agonists: luciferase reporter gene qHTS assay in human keratinocytes (AID 1919969); further: nearly all actives have a fitted effect of over 35% in size; further: potency means the concentration at half of the fitted maximal effect
[3] = biological target: Gonadotropin-releasing hormone receptor (Homo sapiens) (UniProt P30968); assay: Human gonadotropin-releasing hormone receptor (GnRHR) small molecule agonists, calcium flux assay in GnRHR-HEK293 cells (AID 1920063); further: nearly all actives have a fitted effect of over 35% in size
Sequence of Gonadotropin-releasing hormone receptor (Homo sapiens) (P30968 whole entry, looked up): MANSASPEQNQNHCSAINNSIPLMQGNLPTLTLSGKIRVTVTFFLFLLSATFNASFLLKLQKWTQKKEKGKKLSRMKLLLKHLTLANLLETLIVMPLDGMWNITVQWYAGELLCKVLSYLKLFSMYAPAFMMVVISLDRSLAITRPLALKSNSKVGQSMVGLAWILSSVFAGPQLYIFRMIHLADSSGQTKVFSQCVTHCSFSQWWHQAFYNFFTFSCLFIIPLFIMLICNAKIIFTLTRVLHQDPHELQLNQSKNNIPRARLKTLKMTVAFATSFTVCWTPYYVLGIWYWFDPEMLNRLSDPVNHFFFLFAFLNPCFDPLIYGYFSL
Procedure, shortened: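 Calcium-dye fluorescence, Ex/Em=480/540, recorded every 1 sec over 3 min after compound addition to GnRHR-HEK293 cells. Cells had been seeded 18 hours earlier and dye-loaded for 1 hour at 37 C. Fifteen concentrations, triplicates.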

[4] = biological target: KiSS-1 receptor (Homo sapiens) (UniProt Q969F8); assay: Human kisspeptin (KISS1R) small molecule agonists, calcium flux assay in KISS1R-HEK293 cells (AID 1920064; active means well fitted curve in the direction sought with a large enough effect in the repeat runs; an effect the other way counts as inactive or inconclusive)
Sequence of KiSS-1 receptor (Homo sapiens) (Q969F8 whole entry, looked up): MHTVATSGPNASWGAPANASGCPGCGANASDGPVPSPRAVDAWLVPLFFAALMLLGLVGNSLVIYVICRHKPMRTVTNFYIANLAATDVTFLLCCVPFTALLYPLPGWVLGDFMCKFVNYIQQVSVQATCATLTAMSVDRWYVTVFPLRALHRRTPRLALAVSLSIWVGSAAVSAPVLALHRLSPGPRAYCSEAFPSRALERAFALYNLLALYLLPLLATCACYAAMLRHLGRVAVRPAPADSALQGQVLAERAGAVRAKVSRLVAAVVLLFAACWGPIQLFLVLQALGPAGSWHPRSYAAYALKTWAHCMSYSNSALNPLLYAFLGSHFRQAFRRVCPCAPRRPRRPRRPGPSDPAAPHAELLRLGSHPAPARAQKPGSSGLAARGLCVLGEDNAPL
Procedure, shortened: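 Calcium flux read-out: kinetic fluorescence at Ex/Em=480/540, 1 s intervals over 3 min, after pin-tool compound addition to dye-loaded KISS1R-HEK293 cells. Fifteen concentrations, triplicates.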

[5] = G protein-coupled receptor (GPCR) small molecule agonists, calcium flux assay: HEK293 wild type cell line counter screen (AID 1920065)
Procedure, shortened: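 Agonist mode; 18 h seeding at 37 C, 1 h dye load at 37 C; compounds pinned from DMSO, ATP as positive control; kinetic fluorescence 480/540 nm, 3 min, 1 s reads; 15 concentrations, triplicate.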

[6] = p53 small molecule agonists, cell-based qHTS assay with human liver microsomes (AID 1963577);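 further: p53 response element beta-lactamase reporter cells with liver microsomes plus NADPH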
Procedure, shortened: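 With metabolic activation: human liver microsomes (0.5 mg/mL final) plus NADPH (0.5 mg/mL final) added alongside compounds to p53RE-bla cells; 16 h 37 C exposure; beta-lactamase read by LiveBLAzer fluorescence.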

[7] = p53 small molecule agonists, cell-based qHTS assay with rat liver microsomes (AID 1963578)
Procedure, shortened: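 Metabolic activation by rat liver microsomes and NADPH, each 0.5 mg/mL final, added right after compounds to p53RE-bla reporter cells (4,000/well, plated 5 h earlier). 16 h at 37 C, then LiveBLAzer substrate for 2 h at room temperature in the dark; fluorescence read-out.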

[8] = p53 small molecule agonists, cell-based qHTS assay with human liver microsomes: qHTS cell viability counter screen (AID 1963579); further: nearly all actives have a fitted effect of over 45% in size
Procedure, shortened: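 Metabolic activation used human liver microsomes and NADPH, both 0.5 mg/mL final, over 16 hours at 37 C on p53RE-bla cells (4,000/well). Cytotoxicity measured by CellTiter-Glo luminescence, 30 min at room temperature.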

[9] = p53 small molecule agonists, cell-based qHTS assay with rat liver microsomes: qHTS cell viability counter screen (AID 1963580); further: nearly all actives have a fitted effect of over 45% in size
Procedure, shortened: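 Rat liver microsome (0.5 mg/mL final) and NADPH (0.5 mg/mL final) co-incubation with compounds for 16 h at 37 C on HCT-116 p53RE-bla cells; cytotoxicity taken from intracellular ATP luminescence.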

[10] = p53 small molecule agonists, cell-based qHTS assay: qHTS cell viability counter screen (AID 1963581); further: nearly all actives have a fitted effect of over 45% in size
Procedure, shortened: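 Cytotoxicity read-out: ATP-based luminescence (CellTiter-Glo, 30 min RT) measured in the same wells as the p53 reporter assay, HCT-116 p53RE-bla cells, 16 h compound exposure at 37 C.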

[11] = p53 small molecule agonists, cell-based qHTS assay (AID 1963582; active means well fitted activation curve with a large enough effect in the signal ratio in the repeat runs, not every such curve was filed as active; the % refers to the signal ratio)
Procedure, shortened: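 Fluorescence intensity read-out of a beta-lactamase reporter under a p53 response element. Cells were exposed to DMSO-dissolved compounds for 16 h at 37 C, then developed with FRET substrate for 2 h at RT.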

[12] = biological target: 5-hydroxytryptamine receptor 2A (Homo sapiens) (UniProt P28223); assay: 5-hydroxytryptamine receptor 2A (HTR2A) small molecule antagonists, cell-based qHTS assay (AID 1963586); further: nearly all actives have a fitted effect of over 45% in size
Sequence of 5-hydroxytryptamine receptor 2A (Homo sapiens) (P28223 whole entry, looked up): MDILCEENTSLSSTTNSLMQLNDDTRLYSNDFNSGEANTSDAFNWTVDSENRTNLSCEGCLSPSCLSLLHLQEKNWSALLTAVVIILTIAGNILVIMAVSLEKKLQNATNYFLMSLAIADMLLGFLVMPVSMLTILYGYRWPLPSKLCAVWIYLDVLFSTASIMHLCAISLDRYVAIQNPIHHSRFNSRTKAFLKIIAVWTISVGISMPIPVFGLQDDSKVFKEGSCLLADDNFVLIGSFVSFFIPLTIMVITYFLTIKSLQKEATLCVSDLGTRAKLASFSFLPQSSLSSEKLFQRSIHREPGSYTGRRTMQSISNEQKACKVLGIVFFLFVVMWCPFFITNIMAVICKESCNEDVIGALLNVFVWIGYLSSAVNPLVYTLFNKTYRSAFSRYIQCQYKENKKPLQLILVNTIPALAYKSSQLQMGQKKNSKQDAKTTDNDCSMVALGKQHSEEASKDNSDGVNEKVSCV
Procedure, shortened: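 CHO cells stably expressing human HTR2A were plated for 18 h at 37 C, then loaded with calcium dye for 1 h. Compounds were preincubated 5 min at room temperature before DOI (4 nM solution) was added. Kinetic fluorescence was read for 3 min.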

[13] = biological target: 5-hydroxytryptamine receptor 2A (Homo sapiens) (UniProt P28223); assay: 5-hydroxytryptamine receptor 2A (HTR2A) small molecule agonists, cell-based qHTS assay (AID 1963587); further: nearly all actives have a fitted effect of over 30% in size
Procedure, shortened: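 Kinetic calcium-flux fluorescence (2 min, 1 sec intervals) after compound addition in agonist mode. HTR2A-CHO cells were cultured 18 h, then dye-loaded 1 h at 37 C.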

[14] = biological target: Muscarinic acetylcholine receptor M1 (Homo sapiens) (UniProt P11229); assay: Cholinergic receptor muscarinic 1 (CHRM1) small molecule antagonists, cell-based qHTS assay (AID 1963588); further: nearly all actives have a fitted effect of over 40% in size
Sequence of Muscarinic acetylcholine receptor M1 (Homo sapiens) (P11229 whole entry, looked up): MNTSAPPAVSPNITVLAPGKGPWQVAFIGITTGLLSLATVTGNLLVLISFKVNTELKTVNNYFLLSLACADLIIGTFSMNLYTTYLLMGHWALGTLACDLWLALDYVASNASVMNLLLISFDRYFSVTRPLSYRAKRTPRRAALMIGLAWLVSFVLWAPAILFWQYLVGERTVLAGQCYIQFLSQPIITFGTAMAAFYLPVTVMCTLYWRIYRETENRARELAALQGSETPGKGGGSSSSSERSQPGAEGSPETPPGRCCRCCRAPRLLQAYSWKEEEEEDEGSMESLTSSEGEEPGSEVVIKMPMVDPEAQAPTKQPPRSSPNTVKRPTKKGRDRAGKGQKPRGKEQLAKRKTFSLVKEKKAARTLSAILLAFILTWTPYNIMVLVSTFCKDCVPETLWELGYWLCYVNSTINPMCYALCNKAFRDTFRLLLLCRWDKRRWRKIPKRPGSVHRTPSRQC
Procedure, shortened: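 Compounds were tested at 15 concentrations in three independent runs. Dye-loaded CHRM1-CHO cells were exposed 5 min at room temperature before stimulation by acetylcholine added at 50nM. Intracellular calcium was read kinetically on FDSS for 3 min.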

[15] = biological target: Muscarinic acetylcholine receptor M1 (Homo sapiens) (UniProt P11229); assay: Cholinergic receptor muscarinic 1 (CHRM1) small molecule agonists, cell-based qHTS assay (AID 1963589); further: nearly all actives have a fitted effect of over 35% in size
Procedure, shortened: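 Calcium flux read-out: kinetic fluorescence at 1 sec intervals after pin-tool compound addition to dye-loaded CHRM1-CHO cells (human M1). Agonist mode; 15 concentrations tested in triplicate independent runs.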

[16] = cAMP Responsive Elements (CRE) small molecule antagonists, cell-based qHTS assay (AID 1963591; active means well fitted inhibition curve with a large enough effect in the signal ratio in the repeat runs, not every such curve was filed as active; the % refers to the signal ratio)
Procedure, shortened: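 HEK293T CRE-bla; 18 h preincubation; compound pin-transfer; NKH477 0.25 uM final, 3 h, 37 C; LiveBLAzer FRET substrate 2 h RT.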

[17] = biological target: Beta-2 adrenergic receptor (Homo sapiens) (UniProt P07550); assay: Adrenergic beta2 receptor (ADRB2) small molecule antagonists, cell-based qHTS assay (AID 1963592); further: series mostly up to about 92 µM; nearly all actives have a fitted effect of over 50% in size
Sequence of Beta-2 adrenergic receptor (Homo sapiens) (P07550 whole entry, looked up): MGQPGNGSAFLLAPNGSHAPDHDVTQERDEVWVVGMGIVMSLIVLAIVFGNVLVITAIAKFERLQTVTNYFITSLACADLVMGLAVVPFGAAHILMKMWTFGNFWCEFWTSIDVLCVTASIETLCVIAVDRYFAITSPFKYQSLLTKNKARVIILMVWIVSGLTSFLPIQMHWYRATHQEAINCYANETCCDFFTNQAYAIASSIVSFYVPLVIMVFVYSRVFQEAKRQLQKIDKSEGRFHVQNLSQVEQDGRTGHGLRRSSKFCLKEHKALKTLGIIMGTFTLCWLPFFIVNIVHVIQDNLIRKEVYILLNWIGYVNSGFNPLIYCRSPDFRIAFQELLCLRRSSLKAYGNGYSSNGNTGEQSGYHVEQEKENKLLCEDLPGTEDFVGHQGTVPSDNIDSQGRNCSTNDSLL
Procedure, shortened: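 Assay format: CHO-ADRB2 cells, 18-20hr seeding at 37C/5% CO2, then compound plus 1nM isoproterenol agonist mix for 0.5hr RT. Homogeneous time-resolved fluorescence cAMP detection after 1hr, expressed as 665/615 nm ratio.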

[18] = biological target: D(2) dopamine receptor (Homo sapiens) (UniProt P14416); assay: Dopamine D2 receptor (DRD2) small molecule agonists, cell-based qHTS assay (AID 1963594); further: nearly all actives have a fitted effect of over 35% in size
Sequence of D(2) dopamine receptor (Homo sapiens) (P14416 whole entry, looked up): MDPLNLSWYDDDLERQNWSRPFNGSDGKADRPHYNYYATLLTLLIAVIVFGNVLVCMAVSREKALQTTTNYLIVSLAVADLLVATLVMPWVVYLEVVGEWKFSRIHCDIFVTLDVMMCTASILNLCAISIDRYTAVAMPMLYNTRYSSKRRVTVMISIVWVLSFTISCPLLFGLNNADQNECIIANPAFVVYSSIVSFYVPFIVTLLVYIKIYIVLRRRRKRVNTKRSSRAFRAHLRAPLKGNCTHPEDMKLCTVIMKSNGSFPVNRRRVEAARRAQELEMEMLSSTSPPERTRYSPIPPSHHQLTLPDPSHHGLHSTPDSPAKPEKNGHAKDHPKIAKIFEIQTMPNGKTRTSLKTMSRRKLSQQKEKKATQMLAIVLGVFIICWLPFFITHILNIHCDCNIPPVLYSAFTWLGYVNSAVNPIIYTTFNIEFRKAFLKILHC
Procedure, shortened: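 cAMP accumulation in DRD2-HEK293 cells measured by HTRF after 1 h detection; compounds added 10 min before NKH477 (200nM […]) forskolin-analogue stimulation, 30 min at room temperature, with Ro20-1724 present at 0.1 mM final.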

[19] = biological target: D(2) dopamine receptor (Homo sapiens) (UniProt P14416); assay: Dopamine D2 receptor (DRD2) small molecule antagonists, cell-based qHTS assay (AID 1963595; active means well fitted inhibition curve with a large enough effect in the signal ratio in the repeat runs, with a control signal flat; the % refers to the signal ratio)
Procedure, shortened: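 HEK293 cells stably expressing DRD2 were preincubated with 0.1 mM Ro20-1724, then with compound for 10 min at room temperature. Cells were stimulated with 200 nM NKH477 plus 12 nM quinpirole for 30 min, and cAMP was read by HTRF.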

[20] = cAMP Responsive Elements (CRE) small molecule agonists, cell-based qHTS assay (AID 1963590)
Procedure, shortened: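 Beta-lactamase reporter readout: LiveBLAzer B/G FRET substrate, 2 h at room temperature, added after 3 h compound treatment of CRE-bla HEK 293T cells at 37 C/5% CO2.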
On the % scale 0 is the no-effect control and ±100 the full control effect.

O=C(N[C@@H](Cc1ccccc1)[C@@H](O)C(=O)N1C[C@@H](O)[C@@H](O)C1)c1cc2cc(Cl)ccc2[nH]1
inactive: Potency [1] | Potency [2] | Potency [3] | outcome [4] | outcome [5] | Potency [6] | Potency [7] | Potency [8] | Potency [9] | Potency [10] | Potency [11] | Potency [12] | Potency [13] | Potency [14] | Potency [15] | Potency [16] | Potency [17] | Potency [18] | Potency [19]

C=COCC1CCC(CO)CC1 (stereo unspecified)
inactive: Potency [1] | Potency [2] | Potency [3] | outcome [4] | outcome [5] | Potency [6] | Potency [7] | Potency [8] | Potency [9] | Potency [10] | Potency [11] | Potency [12] | Potency [13] | Potency [14] | Potency [15] | Potency [20] | Potency [17] | Potency [18] | Potency [19]

CC1CCc2cc(F)cc3c(=O)c(C(=O)O)cn1c23 (stereo unspecified)
inactive: Potency [1] | Potency [2] | Potency [3] | outcome [4] | outcome [5] | Potency [6] | Potency [7] | Potency [8] | Potency [9] | Potency [10] | Potency [11] | Potency [12] | Potency [13] | Potency [14] | Potency [15] | Potency [16] | Potency [17] | Potency [18] | Potency [19]

c1ccc(SSc2ccccc2)cc1
active: Potency [2] 27.5 µM
inactive: Potency [1] | Potency [3] | outcome [4] | outcome [5] | Potency [6] | Potency [7] | Potency [8] | Potency [9] | Potency [10] | Potency [11] | Potency [12] | Potency [13] | Potency [14] | Potency [15] | Potency [16] | Potency [17] | Potency [18] | Potency [19]

CCCCCCCCC(C)=O
inactive: Potency [1] | Potency [2] | Potency [3] | outcome [4] | outcome [5] | Potency [6] | Potency [7] | Potency [8] | Potency [9] | Potency [10] | Potency [11] | Potency [12] | Potency [13] | Potency [14] | Potency [15] | Potency [20] | Potency [17] | Potency [18] | Potency [19]

NC[C@H]1O[C@H](O[C@H]2[C@H](O[C@@H]3O[C@H](CO)[C@@H](O)[C@H]3O)C(O)[C@H](N)C[C@@H]2N)[C@H](N)[C@@H](O)[C@@H]1O (stereo partly specified)
inactive: activity change, negative = cytotoxicity [1] -6.49% [at 8.39 µM] | activity, positive = activation [2] -8.73% [at 8.39 µM] | activity change [3] -0.504% [at 5.22 µM, stronger effect = higher value] | activation [4] -0.532% [at 6.97 µM] | activation [5] -0.0987% [at 5.23 µM] | activation [6] 0.817% [at 5.99 µM] | activation [7] -0.761% [at 5.99 µM] | activity change, negative = cytotoxicity [8] 26.1% [at 5.99 µM] | activity change, negative = cytotoxicity [9] 1.61% [at 5.99 µM] | activity change, negative = cytotoxicity [10] 0.386% [at 5.99 µM] | activation [11] -3.27% [at 5.99 µM] | activity, negative = inhibition [12] 2.42% [at 5.62 µM] | activation [13] -4.1% [at 7.02 µM] | activity, negative = inhibition [14] 1.47% [at 5.58 µM] | activation [15] 0.272% [at 6.97 µM] | activation [20] 4.47% [at 8.39 µM] | activity change, negative = inhibition [19] -1.87% [at 8.38 µM]

COC(=O)c1ccc(I)cc1S(=O)(=O)NC(=O)Nc1nc(C)nc(OC)n1
inactive: Potency [1] | Potency [2] | Potency [3] | outcome [4] | outcome [5] | Potency [6] | Potency [7] | Potency [8] | Potency [9] | Potency [10] | Potency [11] | Potency [12] | Potency [13] | Potency [14] | Potency [15] | Potency [20] | Potency [17] | Potency [18] | Potency [19]

— PubChem BioAssay (Tox21)
